# Rab9 prom act = activators of Rab9 promoter; Huh7 Rab9 promoter-luciferase reporter, luminescence, 24 h; Potency, µM (highest dose often 9.22 µM), inactives show top-dose activation, negative = inhibition, actives largely listed as activators; 2.8% of 320,000 active; AID 485297; note: % of control where 0% means no effect; nearly all actives have a fitted effect of over 60% in size
#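 Stable Rab9-luc Huh7, 1500 cells/well, 2 h settle; cmpd in DMSO, 24 h, 37 °C/5% CO2; luciferase reagent 10 min RT; luminescence.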
# ELG1 genotox = inducers of genotoxicity in HEK293T ELG1-luciferase cells; Potency, µM (titrated, usually from 46 µM), for inactives: at the highest dose activity change, positive = activation, hits mostly activators; HEK293T ELG1-luciferase reporter, luminescence, 16 h; 1.3% of 330,000 active; note: % of control where 0% means no effect; nearly all actives have a fitted effect of over 60% in size
#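 ELG1-luciferase HEK293T cells, 2,000/well; compound pinned in; 16 hr, 37 °C, 5% CO2; ONE-Glo, 30 min RT; luminescence on CCD imager.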
# NPC1 prom act = activators of NPC1 promoter; Huh7 NPC1 promoter luciferase reporter, 24 h; AID 485313; 2.4% of 320,000 active; Potency, µM (top dose mostly 9.22 µM), for inactives: top-dose activation, usual class: activators; note: % of control where 0% means no effect; nearly all actives have a fitted effect of over 60% in size
#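 Luminescence from an NPC1 promoter-driven luciferase reporter in stably transfected Huh7 cells was measured after 24 h compound treatment at 37 °C, followed by 10 min ambient incubation with luciferase detection reagent.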
# ELG1 repair inh = inhibitors of ELG1-dependent DNA repair in HEK293T cells; HEK293T ELG1-luciferase reporter, luminescence, 16 h; DNA damage induced by 5-fluorouridine; Potency, µM (series often up to 46.1 µM), for the others: at the highest dose activity change, negative = inhibition, actives largely listed as inhibitors; 2.3% of 330,000 active; note: % is set by controls: 0 for no effect and ±100 for the full control effect; nearly all actives have a fitted effect of over 55% in size
#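 Reporter activity after DNA damage by 5-fluorouridine is monitored. Compound-treated cells incubate 16 hr at 37 °C, then ONE-Glo is added for 30 min before luminescence reading.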
# SMN2 splice enh = enhancers of SMN2 splice variant expression; HEK293 SMN2-luciferase splicing reporter, luminescence, 30-36 h; Potency, µM (highest dose often 46.1 µM), for the others: at the highest dose activity change, positive = activation, most hits filed as activators; 2.8% of 210,000 active; note: % of control where 0% means no effect; nearly all actives have a fitted effect of over 55% in size
#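 HEK293 cells carry an SMN2 minigene-luciferase reporter in which exon 7 inclusion puts luciferase in frame. Cells were seeded at 2000 cells/well, attached for 10-12 hours, then exposed to compounds for 30-36 hours at 37C before ONE-Glo luminescence.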
# FLuc counter = counter-screen for miR-21 project: firefly luciferase inhibitors or activators; purified FLuc, Km substrates, luminescence inhibition; Potency, µM (top dose mostly 57.5 µM), without a hit: at the highest dose activity change, negative = inhibition, actives largely listed as inhibitors; 6.9% of 360,000 active; P08659;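 note: plate controls were vehicle for no effect and reference inhibitor for full effect; nearly all actives have a fitted effect of over 55% in size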
# Target sequence (P08659 whole entry, looked up): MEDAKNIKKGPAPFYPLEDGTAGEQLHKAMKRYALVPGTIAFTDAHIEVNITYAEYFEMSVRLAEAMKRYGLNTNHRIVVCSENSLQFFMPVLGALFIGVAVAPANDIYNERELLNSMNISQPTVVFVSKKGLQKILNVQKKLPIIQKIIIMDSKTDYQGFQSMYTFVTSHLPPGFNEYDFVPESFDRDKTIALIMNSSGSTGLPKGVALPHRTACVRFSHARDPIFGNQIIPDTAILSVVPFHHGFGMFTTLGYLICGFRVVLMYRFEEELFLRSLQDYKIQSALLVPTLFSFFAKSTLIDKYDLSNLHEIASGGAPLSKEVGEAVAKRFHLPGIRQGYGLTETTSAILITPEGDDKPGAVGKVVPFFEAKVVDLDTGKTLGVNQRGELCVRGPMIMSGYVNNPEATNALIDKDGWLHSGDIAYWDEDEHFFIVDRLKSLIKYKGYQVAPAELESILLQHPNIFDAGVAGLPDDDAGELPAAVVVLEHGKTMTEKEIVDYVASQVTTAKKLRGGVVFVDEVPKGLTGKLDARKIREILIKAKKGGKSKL
#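 Purified P. pyralis luciferase, 10 nM final, with Km-level 10 uM D-luciferin and 10 uM ATP in 50 mM Tris acetate pH 7.5, 10 mM Mg acetate, 0.01% Tween-20, 0.05% BSA; 6-point qHTS titration about 60 µM downward; luminescence read.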
# Active calls of the source: *; u = inconclusive; x = no result shown; [ ] = another dose, or the depositor's remark. The list is not random: actives were taken first. Their share in the collection is about 9.2%. Calls come from the whole dose curve; as a rule, active = well fitted curve in the direction sought with a large enough effect; inconclusive = small, poorly fitted or top-dose-only effect, or another doubt; inactive = no such curve, though single readings can be large; an effect the other way counts as inactive or inconclusive. Potency is the fitted concentration of half-maximal effect.
SMILES,Rab9 prom act,ELG1 genotox,NPC1 prom act,ELG1 repair inh,SMN2 splice enh,FLuc counter
COC(=O)N/N=C(\C)c1ccccc1Br,7.2%,0.3%,-1.2%,19.6%,-5.6%,-2.9%
CC(=O)Nc1ccc2nc(SCc3ccccc3)sc2c1,x,x,x,x,x,13.5µM*
O=C(Cc1ccccc1)N/N=C/c1ccccc1F,-0.3%,10.5%,10.2%,u,18.0%,-18.3%
Cc1ccc(-n2ncc3c(N4CCN(C)CC4)ncnc32)cc1Cl,x,x,x,x,x,5.36µM*
O=C(O)CC1(CC(=O)Nc2ccc3sccc3c2)CCCCC1,-0.5%,0.4%,1.8%,13.9%,x,u
CCN(C(=O)c1cccs1)c1nnc(-c2ccncc2)s1,u,u,13.8%,-2.6%,25.8%,13.5µM*
COc1ccc(N(CC(=O)NCc2ccccc2Cl)S(=O)(=O)c2c(C)nn(C)c2C)cc1,x,x,x,x,1.2%,-9.3%
O=C(NNc1ccccc1[N+](=O)[O-])Nc1ccccc1,-2.1%,0.8%,0.3%,2.7%,7.3%,-26.1%
Cc1c(NC(=O)c2cc(-n3cnnc3)ccc2Cl)cccc1-c1nc2ccccc2o1,-1.7%,-0.9%,0.0%,u,7.2%,3.79µM*
COc1ccc(Cn2nnnc2CN(Cc2cc3cccc(C)c3[nH]c2=O)C2CCCC2)cc1,-3.4%,-6.4%,-0.6%,u,-9.0%,-0.3%
S=c1[nH]c(-c2ccccc2)cn1/N=C/c1ccccc1Br,25.4%,-3.8%,28.6%,5.8%,5.2%,13.5µM*
CC(=O)c1c(C)[nH]c(C(=O)OCC(=O)N2CCN(S(=O)(=O)c3ccc(C)cc3C)CC2)c1C,-0.3%,-15.3%,-1.3%,18.4µM*,-37.4%,1.7%
CC1(C)C/C(=N\O)C(C(O)c2cccc([N+](=O)[O-])c2)C(C)(C)N1 (configuration not stated),-4.5%,-2.7%,3.4%,4.8%,x,0.6%
Cc1ccc2nc(SCc3nc4ccccc4c(=O)[nH]3)[nH]c2c1,2.82µM*,18.0%,u,u,22.4µM*,9.53µM*
CSC(=S)N/N=C/c1ccccc1,-3.8%,-1.6%,-2.3%,5.5%,3.0%,15.1µM*
O=C(COC(=O)c1ccc2ncsc2c1)Nc1ccccc1Br,-0.5%,1.5%,-1.4%,17.1%,x,-5.9%
COc1ccc(N2CCN(C(=O)c3cccnc3SCc3cccc(Br)c3)CC2)cc1,-3.0%,-9.6%,-1.6%,u,-65.3%,3.8%
Cc1[nH]n(C(N)=S)c(=O)c1N=Nc1cccc([N+](=O)[O-])c1C,2.51µM*,u,u,u,x,8.49µM*
Cc1cc(C)n(CCC(=O)N/N=C/c2c(O)ccc3ccccc23)n1,-41.8%,6.3%,-43.8%,3.66µM*,x,-12.4%
Cc1cc(C)c(NC(=O)CSc2ncc(S(=O)(=O)c3ccc(C(C)(C)C)cc3)c(=O)[nH]2)c(C)c1,x,x,x,x,-12.6%,10.7µM*
CC(=O)c1cccc(NC(=O)COC(=O)c2ccccc2C)c1,26.7%,u,u,u,x,21.3µM*
CC(C)(C)C(=O)Nc1ccc(-c2cc3cc(Cl)ccc3o2)cc1,0.316µM*,u,u,u,x,0.19µM*
CCC(=O)O[C@@]1(C(=O)SCF)[C@@H](C)C[C@H]2[C@@H]3C[C@@H](F)C4=CC(=O)C=C[C@@]4(C)[C@]3(F)[C@@H](O)C[C@]21C,x,x,x,x,-7.1%[20.6 µM],x
COc1ccc(NC(=O)C(OC(=O)c2cnccn2)c2ccccc2)cc1Cl (configuration not stated),2.9%,7.4%,10.7%,7.6%,x,-1.4%
O=C(NCCc1cccc(Cl)c1)c1ccc2c(c1)OCO2,0.447µM*,2.59µM*,0.316µM*,u,x,1.51µM*
